Measured values from PubChem BioAssay (EPA / NIEHS).
Values joined by “and” are separate entries in the source; they are usually repeats but may differ in a detail not shown here. Equal entries are not always repeated. Where a structure was tested more than once in an assay, its records may differ in their call. Active and inactive are the calls of the source. The calls were made as follows: active = hit-call score of the fitted dose curve at least 0.9, where 1 is the maximum; inactive = score below 0.9.

What follows are compounds tested on Interferon-gamma inducible Protein 10 (IP10), CXCL10 (gene 3627) (assay: BSK_BE3C_IP10: BioMAP Diversity Plus: BE3C Assay for Interferon-gamma inducible Protein 10 (IP10) Biomarker Activity (AID 2283034)). Details: primary human bronchial epithelial cells; actives raise or lower the signal.
Protocol: BSK_BE3C is a cell-based, multiplexed-readout assay that uses bronchial epithelial cell, a human lung primary cell, with measurements taken at 24 hours after chemical dosing in a 96-well plate.BSK_BE3C_IP10 is an assay component measured in the BSK_BE3C assay. It measures IP-10 antibody related to regulation of gene expression using ELISA technology.Data from the assay component BSK_BE3C_IP10 was analyzed into 1 assay endpoint. This assay endpoint, BSK_BE3C_IP10, was analyzed with bidirectional fitting relative to DMSO as the negative control and baseline of activity. Using a type of binding reporter, gain or loss-of-signal activity can be used to understand changes in the signaling as they relate to the gene CXCL10. Furthermore, this assay endpoint can be referred to as a primary readout, because this assay has produced multiple assay endpoints where this one serves a signaling function. To generalize the intended target to other relatable targets, this assay endpoint is annotated to the cytokine intended target family, where the subfamily is chemotactic factor.
The levels of cell surface (or secreted, indicated by the prefix "s") biomarker endpoints were measured by ELISA. Overt cytotoxicity to cells in confluent adherent cultures (all systems other than the BT system) was assessed by measuring total protein levels using sulforhodamine B (SRB) staining in parallel cultures at the time of biomarker measurements, indicated as SRB endpoints. For proliferation assays for adherent cell types, individual cell types are cultured at sub-confluence and relative cell numbers quantified by SRB staining at time points optimized for each system (48 h: 3C and CASM3C systems; 72 h: BT and HDF3CGF systems; 96 h: SAg system). SRB was performed by staining cells with 0.1% SRB after fixation with 10% TCA and reading wells at 560 nm.Viability and proliferation of PBMC (T cells) was quantified by Alamar Blue reduction for the SAg and BT systems. For PBMC viability (referred to as PBMC Cytotoxicity within the assay endpoint names), cells were plated (75,000/well in a 96-well plate) and then chemical samples added for 1 h before addition of activators, SEB and TSST-1 (20 ng/mL final concentration each). Cells were incubated for 90 h. Then, Alamar Blue (20 uL/well) (Invitrogen, Cat DAL1100) was added for 6 h, and the plates were read with a fluorescence microplate reader at 546/580 nm (excitation/emission). For PBMC proliferation, cells were plated and activated as above but incubated for only 16 h prior to addition of Alamar Blue. Plates were read after 6 h.

| Structure (SMILES) | outcome | AC50 |
| --- | --- | --- |
| C=CC(=O)NCOCCCC | inactive | – |
| CC(C)CCCCCOC(=O)CS | inactive | – |
| c1ccc2c(c1)[nH]c1ccccc12 | inactive | 20.1 µM (active) |
| CCNc1nc(NC(C)(C)C)nc(OC)n1 | inactive | – |
| O=C1CCCCCCCCCCCN1 | inactive | – |
| Cc1ccc([N+](=O)[O-])cc1N | inactive | – |
| Nc1nc(N)nc(-c2ccccc2)n1 | inactive | – |
| Cc1c(O)cccc1O | inactive | – |
| CC(Cl)COP(=O)(OCC(C)Cl)OCC(C)Cl (stereo not given) | inactive | – |
| C=CC(=O)OCC(C)OCC(C)OCC(C)OC(=O)C=C (stereo not given) | – | 30.6 µM (active) |
| C=C(C)C(=O)OCCCCCCCCCCCC | inactive | – |
| O=C(O)C(F)(F)C(F)(F)C(F)(F)C(F)(F)C(=O)O | inactive | – |
| CCOC(=O)C1=NN(c2ccc(Cl)cc2Cl)C(C)(C(=O)OCC)C1 (stereo not given) | inactive | – |
| Fc1ccc(Br)cc1 | inactive | – |
| COc1ccc(C(=O)c2ccccc2)c(O)c1 | inactive | – |
| CCOC(=O)/C=C\C(=O)OCC | inactive | – |
| O=C(Oc1ccccc1)c1ccccc1C(=O)Oc1ccccc1 | inactive | – |
| c1ccc2sc(SSN3CCOCC3)nc2c1 | – | 12.3 µM (active) |
| O=C(Cl)c1c(Cl)c(Cl)c(C(=O)Cl)c(Cl)c1Cl | inactive | – |
| CCCC(C)C(=O)OCC (stereo not given) | inactive | – |

| Structure (SMILES) | outcome | AC50 |
| --- | --- | --- |
| CCN1CN(CC)CN(CC)C1 | inactive | – |
| COc1ccc(C(=O)/C(Br)=C\C(=O)O)cc1 | – | 20 µM (active) |
| CCC1(C)C(=O)N(Cl)C(=O)N1Cl (stereo not given) | inactive | – |
| CC(C)[N+](C)(CCOC(=O)C1c2ccccc2Oc2ccccc21)C(C)C | inactive | – |
| C=CC(=O)OCCCCCCOC(=O)C=C | – | 26 µM (active) |
| C=CC(=O)OCCCCCCCC(C)C | inactive | – |
| CCCCCCOC(=O)CCCCC(=O)OCCCCCC | inactive | – |
| CC(C)C(=O)OCCc1ccccc1 | inactive | – |
| CCCCCCC=O | inactive | – |
| CC1=CC=C(C(C)C)CC1 | inactive | – |
| Nc1ccc(C(=O)O)cc1 | inactive | – |
| CCCCCC1=CCCC1=O | inactive | – |
| COC(OC)(C(=O)c1ccccc1)c1ccccc1 | inactive | – |
| CCCCCCCO | inactive | – |
| CC=C(C)C(C)=O | – | 20 µM (active) |
| C=CCCCCCCCCC=O | inactive | – |
| CCCCC1C(=O)N(c2ccccc2)N(c2ccccc2)C1=O | inactive | – |
| c1ccc(Nc2cccc3ccccc23)cc1 | – | 29.1 µM (active) and 30.6 µM (active) |
| C=CC(=O)NC(C)(C)C | inactive | – |
